The text below walks through data of PubChem BioAssay (NCATS).

Inconclusive results are not listed. The source made the active and inactive calls. Calls come from the whole dose curve; as a rule, active = well fitted curve in the direction sought with a large enough effect; inconclusive = small, poorly fitted or top-dose-only effect, or another doubt; inactive = no such curve, though single readings can be large; an effect the other way counts as inactive or inconclusive.

Assay [1] is described as follows: Quantitative high throughput screen for delayed death inhibitors of the malarial parasite plastid, 96 hour incubation (AID 488745). Note: series mostly up to about 29 µM; nearly all actives have a fitted effect of over 70% in size. In short, it runs like this:
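Decreased firefly luciferase luminescence indicates inhibited growth of reporter-integrated P. falciparum after two generations (96 h, 37 C, 5% CO2). Infected erythrocytes at 0.1% parasitemia, 2% hematocrit, in Albumax-supplemented RPMI 1640.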

The nature of assay [2]: Quantitative high throughput screen for delayed death inhibitors of the malarial parasite plastid, 48 hour incubation (AID 488752). Note: nearly all actives have a fitted effect of over 65% in size. In short, it runs like this:
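One-generation (48 h) growth assay: a decrease in luciferase signal from an integrated reporter in P. falciparum-infected red cells (0.1% parasitemia, 2% hematocrit) after compound exposure at 37 C indicates parasite inhibition.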

Assay [3] concerns the target M-phase phosphoprotein 8 (Homo sapiens) (UniProt Q99549). Put plainly: qHTS Validation Assay for Inhibitors for MPP8 Chromodomain Interactions with Methylated Histone Tails (AID 488949). Note: top concentration of the series differs between compounds; nearly all actives have a fitted effect of over 55% in size. Summed up: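 MPP8 (50 nM) was pre-bound to 50 nM biotinylated H3(1-18)K9me3 peptide in PBS pH 7.4 with 0.01% Tween-20. Compounds were then added for 30 min at room temperature, and complex disruption was read by AlphaScreen with streptavidin donor and nickel-chelate acceptor beads.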
(In qHTS, concentration-response curves come from the screen itself.)

In assay [4] the target is Chromobox protein homolog 1 (Homo sapiens) (UniProt P83916). Put plainly: qHTS Validation Assay for Inhibitors of HP1-beta Chromodomain Interactions with Methylated Histone Tails (AID 488953).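 Note: loss of AlphaScreen luminescence from HP1-beta binding biotinylated H3K9me3 peptide; series mostly up to about 110 µM; nearly all actives have a fitted effect of over 50% in size.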 Summed up:
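AlphaScreen proximity signal from streptavidin donor and nickel chelate acceptor beads (final 10 ug/mL) after 30 min dark incubation. Compounds had 30 min at room temperature with preformed complex of 50 nM HP1-beta and 50 nM b-H3(1-18)K9me3 in PBS pH 7.4 with 0.01% Tween-20.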

Assay [5] concerns the target Methanococcus maripaludis chaperonin (MmCpn) (UniProt Q6LX38). Put plainly: High-Throughput Screening for Modulators of Cytosolic Chaperonin Activity: MmCpn Primary Screen (AID 488978).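 Note: 50 nM MmCpn enzyme hydrolysing 30 µM ATP at 37 °C.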 Summed up:
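MmCpn at 50 nM final was preincubated 5 min at RT with compound. ATP was then added at 30 uM final for 10 min at 37 C. ADP formed was detected by Transcreener HTRF (665/590 nm).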

For assay [6], the target named is Transient receptor potential cation channel subfamily V member 1 (Homo sapiens) (UniProt Q8NER1). Briefly: HTS Assay for Compounds that Act as Enhancers of the Vanilloid Receptor 1 (AID 488979). In short, it runs like this:
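TRPV1-expressing cells loaded with Fluo-8 calcium dye; compounds added and calcium influx read kinetically for 3 min (agonist phase), then capsaicin at EC20 added and read 2 min more for enhancement. Fluorescence ex 480/em 520 nm.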

Assay [7] has as its target Thyrotropin receptor (Homo sapiens) (UniProt P16473). Briefly: qHTS Assay for Antagonists of the Thyroid Stimulating Hormone Receptor (AID 488980). Note: series mostly up to about 58 µM. Summed up:
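TSHR-transfected HEK293 cells (2000/well) in HEPES-buffered HBSS with 70 uM RO 20-1724 were stimulated with 4 nM TSH (EC80, final) in the presence of compound. cAMP was measured by HTRF competition after lysis and 30 min at RT.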

Assay [8] concerns the target Thioredoxin reductase 1, cytoplasmic (Rattus norvegicus) (UniProt O89049). Put plainly: qHTS Assay for Substrates of Mammalian Selenoprotein Thioredoxin Reductase 1 (TrxR1) (AID 488772).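 Note: series mostly up to about 57 µM; a drop in NADPH fluorescence below the no-compound background marks a TrxR1 substrate.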 In short, it runs like this:
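In this dual-purpose format, potential substrates are identified from the first fluorescence read after selenite addition, not from the 8-minute delta. Rat enzyme is preincubated with NADPH and then with compound at ~22 deg C.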

Assay [9] has the same target. Briefly: qHTS Assay for Inhibitors of Mammalian Selenoprotein Thioredoxin Reductase 1 (TrxR1) (AID 488773). Note: nearly all actives have a fitted effect of over 40% in size. Note: potency is the fitted concentration of half-maximal effect. As to conditions: Potency: inhibition. Summed up:
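Inhibition is scored from the loss of NADPH fluorescence between first and last reads of an 8-min kinetic run. Selenite (400 uM) was the substrate, added after 15 min compound preincubation at room temperature.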

Assay [10] has as its target Flap endonuclease 1 (Homo sapiens) (UniProt P39748). Put plainly: qHTS Validation Assay for the Inhibitors of Human Flap endonuclease 1 (FEN1) (AID 488816). In short, it runs like this:
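Steps: add FEN1 (10 nM reagent) or buffer only; pin compounds; hold 15 min at room temperature; start with substrate, 50 nM final; read at 0 and 15 min; correct, normalize and fit a four-parameter Hill curve.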

Sequence of Transient receptor potential cation channel subfamily V member 1 (Homo sapiens) (Q8NER1 whole entry, looked up): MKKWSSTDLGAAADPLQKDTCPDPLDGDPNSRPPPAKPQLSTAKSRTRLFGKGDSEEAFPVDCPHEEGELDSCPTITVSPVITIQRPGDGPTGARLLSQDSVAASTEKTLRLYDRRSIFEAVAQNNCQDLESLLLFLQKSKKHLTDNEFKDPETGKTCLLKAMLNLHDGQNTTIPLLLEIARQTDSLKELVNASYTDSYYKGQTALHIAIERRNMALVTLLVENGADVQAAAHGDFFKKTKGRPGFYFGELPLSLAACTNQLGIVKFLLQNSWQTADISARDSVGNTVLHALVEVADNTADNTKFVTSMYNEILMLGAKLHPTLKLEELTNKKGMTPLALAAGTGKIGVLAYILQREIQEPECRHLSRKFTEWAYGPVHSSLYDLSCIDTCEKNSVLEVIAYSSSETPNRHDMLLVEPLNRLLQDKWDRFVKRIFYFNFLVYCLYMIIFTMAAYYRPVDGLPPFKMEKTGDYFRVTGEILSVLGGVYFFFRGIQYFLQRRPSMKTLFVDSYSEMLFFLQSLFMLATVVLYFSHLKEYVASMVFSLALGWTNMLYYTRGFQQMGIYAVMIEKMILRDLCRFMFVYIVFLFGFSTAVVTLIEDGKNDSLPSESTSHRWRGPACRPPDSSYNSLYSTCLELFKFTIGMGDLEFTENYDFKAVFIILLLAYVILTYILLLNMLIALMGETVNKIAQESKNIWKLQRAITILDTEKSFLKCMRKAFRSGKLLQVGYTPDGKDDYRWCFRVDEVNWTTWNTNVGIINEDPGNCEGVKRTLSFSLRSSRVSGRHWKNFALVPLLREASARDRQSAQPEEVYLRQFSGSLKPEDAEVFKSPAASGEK
Sequence of Thyrotropin receptor (Homo sapiens) (P16473 whole entry, looked up): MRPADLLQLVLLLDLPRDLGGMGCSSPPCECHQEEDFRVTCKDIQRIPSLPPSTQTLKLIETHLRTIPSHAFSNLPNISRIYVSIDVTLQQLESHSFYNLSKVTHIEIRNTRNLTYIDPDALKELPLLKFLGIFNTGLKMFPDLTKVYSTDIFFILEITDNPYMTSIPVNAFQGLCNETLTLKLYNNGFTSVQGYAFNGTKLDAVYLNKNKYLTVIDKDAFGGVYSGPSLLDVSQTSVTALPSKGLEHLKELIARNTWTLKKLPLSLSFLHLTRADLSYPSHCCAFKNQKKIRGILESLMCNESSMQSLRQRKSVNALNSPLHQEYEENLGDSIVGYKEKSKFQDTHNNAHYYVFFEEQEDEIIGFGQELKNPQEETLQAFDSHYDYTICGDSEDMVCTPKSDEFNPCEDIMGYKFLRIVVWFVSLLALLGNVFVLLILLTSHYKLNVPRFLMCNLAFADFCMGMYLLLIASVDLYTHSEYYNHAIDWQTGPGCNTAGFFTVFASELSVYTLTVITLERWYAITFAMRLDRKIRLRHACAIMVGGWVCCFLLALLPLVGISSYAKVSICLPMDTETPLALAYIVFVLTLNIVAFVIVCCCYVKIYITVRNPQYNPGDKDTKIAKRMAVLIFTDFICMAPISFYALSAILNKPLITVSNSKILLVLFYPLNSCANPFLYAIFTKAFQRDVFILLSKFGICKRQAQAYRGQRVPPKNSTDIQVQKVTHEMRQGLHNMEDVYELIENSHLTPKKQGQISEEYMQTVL
Sequence of Chromobox protein homolog 1 (Homo sapiens) (P83916 whole entry, looked up): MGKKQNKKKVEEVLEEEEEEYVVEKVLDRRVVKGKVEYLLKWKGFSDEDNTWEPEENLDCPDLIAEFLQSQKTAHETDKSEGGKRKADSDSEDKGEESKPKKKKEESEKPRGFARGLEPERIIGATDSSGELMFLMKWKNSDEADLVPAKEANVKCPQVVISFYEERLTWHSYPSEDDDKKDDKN
Sequence of Methanococcus maripaludis chaperonin (MmCpn) (Q6LX38 1-543): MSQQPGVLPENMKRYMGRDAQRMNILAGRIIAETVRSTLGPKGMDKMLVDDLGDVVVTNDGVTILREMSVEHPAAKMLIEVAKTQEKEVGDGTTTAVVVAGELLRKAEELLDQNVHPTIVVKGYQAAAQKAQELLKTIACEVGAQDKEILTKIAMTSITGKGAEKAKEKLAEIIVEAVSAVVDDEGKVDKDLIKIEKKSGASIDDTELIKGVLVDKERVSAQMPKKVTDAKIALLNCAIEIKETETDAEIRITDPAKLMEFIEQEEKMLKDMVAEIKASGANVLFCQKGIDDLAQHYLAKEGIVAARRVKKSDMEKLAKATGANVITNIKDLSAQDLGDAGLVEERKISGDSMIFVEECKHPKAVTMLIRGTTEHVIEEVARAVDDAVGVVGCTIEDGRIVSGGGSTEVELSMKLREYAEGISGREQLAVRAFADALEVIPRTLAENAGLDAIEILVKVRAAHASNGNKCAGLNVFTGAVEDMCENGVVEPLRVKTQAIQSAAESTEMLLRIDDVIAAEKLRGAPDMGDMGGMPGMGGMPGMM
Sequence of M-phase phosphoprotein 8 (Homo sapiens) (Q99549 whole entry, looked up): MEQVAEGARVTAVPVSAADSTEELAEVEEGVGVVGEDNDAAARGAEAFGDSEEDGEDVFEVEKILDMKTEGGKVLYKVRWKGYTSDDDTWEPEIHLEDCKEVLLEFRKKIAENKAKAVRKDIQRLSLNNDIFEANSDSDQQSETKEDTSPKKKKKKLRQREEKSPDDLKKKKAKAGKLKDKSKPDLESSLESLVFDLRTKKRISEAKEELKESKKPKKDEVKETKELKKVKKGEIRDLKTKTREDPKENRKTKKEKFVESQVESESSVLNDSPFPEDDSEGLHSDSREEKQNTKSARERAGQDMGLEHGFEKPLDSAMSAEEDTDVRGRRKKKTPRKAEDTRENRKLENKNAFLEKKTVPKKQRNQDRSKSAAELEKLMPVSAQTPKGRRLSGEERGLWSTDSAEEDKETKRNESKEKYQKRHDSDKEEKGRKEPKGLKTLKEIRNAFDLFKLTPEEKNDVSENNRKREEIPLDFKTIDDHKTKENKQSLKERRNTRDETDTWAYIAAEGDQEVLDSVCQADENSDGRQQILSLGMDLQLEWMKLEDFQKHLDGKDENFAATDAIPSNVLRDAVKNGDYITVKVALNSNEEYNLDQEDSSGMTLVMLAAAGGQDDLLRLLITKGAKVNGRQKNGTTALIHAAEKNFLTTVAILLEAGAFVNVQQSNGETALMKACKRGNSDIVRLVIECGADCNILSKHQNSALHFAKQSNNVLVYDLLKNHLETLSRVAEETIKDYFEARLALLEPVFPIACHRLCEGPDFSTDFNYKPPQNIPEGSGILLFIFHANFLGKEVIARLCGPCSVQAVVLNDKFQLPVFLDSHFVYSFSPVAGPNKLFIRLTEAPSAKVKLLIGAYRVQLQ
Sequence of Thioredoxin reductase 1, cytoplasmic (Rattus norvegicus) (O89049 whole entry, looked up): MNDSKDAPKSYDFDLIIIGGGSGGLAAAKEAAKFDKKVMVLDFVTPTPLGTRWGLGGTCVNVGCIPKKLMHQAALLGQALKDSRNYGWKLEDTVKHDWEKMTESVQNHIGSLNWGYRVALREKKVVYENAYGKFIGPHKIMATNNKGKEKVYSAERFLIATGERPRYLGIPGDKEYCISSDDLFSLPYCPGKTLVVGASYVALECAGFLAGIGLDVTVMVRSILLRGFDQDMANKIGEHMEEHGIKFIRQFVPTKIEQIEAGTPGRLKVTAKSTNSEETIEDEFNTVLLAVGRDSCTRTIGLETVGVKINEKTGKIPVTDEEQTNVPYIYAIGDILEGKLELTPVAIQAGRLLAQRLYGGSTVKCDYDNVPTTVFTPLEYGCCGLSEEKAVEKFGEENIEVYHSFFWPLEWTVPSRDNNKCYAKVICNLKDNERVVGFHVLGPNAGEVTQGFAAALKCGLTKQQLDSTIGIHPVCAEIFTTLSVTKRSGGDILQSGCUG
Sequence of Flap endonuclease 1 (Homo sapiens) (P39748 whole entry, looked up): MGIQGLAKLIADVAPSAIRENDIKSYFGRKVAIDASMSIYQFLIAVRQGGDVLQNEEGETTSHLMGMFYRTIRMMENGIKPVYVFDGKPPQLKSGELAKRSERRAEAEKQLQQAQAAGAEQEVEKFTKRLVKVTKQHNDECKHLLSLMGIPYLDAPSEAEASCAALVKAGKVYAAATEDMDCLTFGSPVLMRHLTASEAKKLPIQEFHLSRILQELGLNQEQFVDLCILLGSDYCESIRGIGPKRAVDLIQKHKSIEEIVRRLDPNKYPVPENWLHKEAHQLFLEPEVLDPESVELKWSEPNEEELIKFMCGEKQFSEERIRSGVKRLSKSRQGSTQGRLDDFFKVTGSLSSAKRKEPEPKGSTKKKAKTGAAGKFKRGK

For `CC(=O)OCC1=C(C(=O)O)N2C(=O)[C@@H](NC(=O)Cc3cccs3)[C@H]2SC1`, the Potency entry in assay [1], in assay [2], in assay [3] and in [4] was “inactive” each time. Further, the molecule was classed as inactive in assay [5], in assay [6] and in assay [7].

Turning to `CCN(Cc1ccncc1)C(=O)C(CO)c1ccccc1` (configuration not stated), the Potency result in assay [1], in assay [9], in assay [10], in [3] and in assay [4] was “inactive” throughout. In addition, the call in assay [8], in assay [5], in assay [6] and in assay [7] was inactive.

For `O=C(O)CCCCCCCC(=O)O`, the Potency result in [1], in assay [9], in [10], in [3] and in [4] was “inactive” each time. In addition, the call in assay [8], in assay [5] and in [6] was inactive.

For the molecule `COC(=O)[C@@H](N)Cc1ccc(O)c(O)c1`, the Potency entry in assay [1], in assay [2], in assay [10], in assay [3] and in assay [4] was “inactive” each time. For the same molecule, the call in [5] and in assay [6] was inactive.

Consider `CCCN(CCC)CCc1cccc2c1CC(=O)N2`, for which the Potency result in assay [1], in assay [9], in assay [10], in [3] and in assay [4] was “inactive” in each case. Also, the outcome in assay [8], in assay [5] and in assay [6] was inactive.

Regarding `Cc1nnc(SCC2=C(C(=O)O)N3C(=O)[C@@H](NC(=O)Cn4cnnn4)[C@H]3SC2)s1`, the Potency entry in [1] and in [2] was “inactive” in each case. Besides, the result in assay [5], in assay [6] and in assay [7] was inactive.

Take `C[N+](C)(C)CCOC(N)=O`: the Potency entry in assay [1], in [9], in [10], in [3] and in assay [4] was “inactive” each time. Besides, the outcome in assay [8], in assay [5] and in assay [6] was inactive.

As to `Cc1ccc(/C(=C\CN2CCCC2)c2ccccn2)cc1`, the Potency result in [1], in assay [2], in [9] and in assay [4] was “inactive” in each case. Moreover, the molecule was called inactive in [5] and in assay [7].

Regarding `CCCN(CCC)C(=O)C(CCC(=O)O)NC(=O)c1ccccc1` (configuration not stated), the Potency result in [1], in assay [9], in assay [10], in [3] and in assay [4] was “inactive” throughout. Further, the call in assay [8], in assay [5] and in [6] was inactive.

For the molecule `CC(C(=O)O)c1ccc(CC2CCCC2=O)cc1` (configuration not stated), the Potency result in [1], in assay [2], in assay [9], in assay [10] and in assay [3] was “inactive” in each case. Further, the call in [5] and in assay [6] was inactive.

In the case of `O=c1[nH]c(=O)n([C@H]2C[C@H](O)[C@@H](CO)O2)cc1Br`, the Potency entry in [1], in assay [9], in assay [10], in assay [3] and in [4] was “inactive” each time. Moreover, the call in [8], in [5], in [6] and in assay [7] was inactive.

Turning to `CCN(CC)CCNC(=O)c1ccc(NC(C)=O)cc1`, the Potency entry in assay [1], in [2], in assay [9], in assay [10], in assay [3] and in [4] was “inactive” in each case. Moreover, the molecule was called inactive in assay [5] and in assay [6].

As to `Cc1ccc(=O)n(-c2ccccc2)c1`, the Potency result in assay [1], in [9], in assay [10], in assay [3] and in assay [4] was “inactive” in each case. In addition, the outcome in assay [8], in assay [5], in [6] and in assay [7] was inactive.

Consider `Cc1ccc(Cl)c(Nc2ccccc2C(=O)O)c1Cl`, for which the Potency result in assay [1], in [2], in assay [9], in assay [10], in [3] and in [4] was “inactive” each time. In addition, the outcome in assay [5], in assay [6] and in assay [7] was inactive.

As to `c1cnc(N2CCN(Cc3ccc4c(c3)OCO4)CC2)nc1`, the Potency entry in [1], in [9], in [3] and in assay [4] was “inactive” each time. Moreover, the molecule was called inactive in [8], in [5], in assay [6] and in assay [7].

Turning to `CC(C)(C)NCC(O)c1cc(O)cc(O)c1` (configuration not stated), the Potency entry in assay [1], in assay [9], in [10], in [3] and in [4] was “inactive” in each case. Moreover, the result in [8], in assay [5], in assay [6] and in [7] was inactive.

Turning to `CCc1c(C)[nH]c2c1C(=O)C(CN1CCOCC1)CC2` (configuration not stated), the Potency entry in [1], in assay [2], in assay [10] and in assay [3] was “inactive” in each case. Further, in assay [9], the Potency was 29.9 µM (active). Besides, the outcome in assay [5] and in [6] was inactive.
